Test results: PubChem BioAssay (EPA / NIEHS)
Inconclusive results are not listed. Calls of active or inactive are those of the source. The calls were made as follows: active = hit-call score of the fitted dose curve at least 0.9, where 1 is the maximum; inconclusive = response in the unintended direction; inactive = score below 0.9.

Assays:
[1] = TOX21_p53_BLA_p2_viability: Viability Assessment in the Tox21 HCT-116 p53 Agonism Beta-lactamase Assay, Phase 2 (AID 2283591);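 also: compound exposure lasted 16 h at 37 °C; actives lower the ATP signal meaning cytotoxicity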
Outline: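 HCT-116 p53-bla cells (4000/well) rested 5 h at 37C, then received compounds in DMSO (217-fold dilution) for 16 h at 37C, 5% CO2. After the CCF4 read, CellTiter-Glo was added; ATP luminescence was read after 30 min at room temperature.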

[2] = biological target: Cellular tumor antigen p53 (Homo sapiens) (UniProt P04637); assay: TOX21_p53_BLA_p3_ratio: Tox21 HCT-116 p53 Agonism Beta-lactamase Assay, Ratio, Phase 3 (AID 2283596)
Chain of Cellular tumor antigen p53 (Homo sapiens) (P04637 whole entry, looked up): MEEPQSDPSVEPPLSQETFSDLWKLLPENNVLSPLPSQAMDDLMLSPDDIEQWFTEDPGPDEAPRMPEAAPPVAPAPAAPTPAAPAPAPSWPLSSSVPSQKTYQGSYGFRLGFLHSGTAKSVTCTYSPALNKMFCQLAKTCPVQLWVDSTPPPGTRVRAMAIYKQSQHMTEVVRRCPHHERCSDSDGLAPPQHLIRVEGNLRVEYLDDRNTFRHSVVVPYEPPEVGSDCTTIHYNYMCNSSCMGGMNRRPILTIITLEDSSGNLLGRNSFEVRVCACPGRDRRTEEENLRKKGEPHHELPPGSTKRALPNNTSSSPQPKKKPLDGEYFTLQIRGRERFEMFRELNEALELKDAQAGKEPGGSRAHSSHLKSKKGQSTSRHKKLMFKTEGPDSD
Outline: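 HCT116 p53-bla cells (4000/well) given compound in DMSO (217-fold dilution) after 5 h, incubated 16 h at 37C. CCF4-AM substrate 2 h at room temperature; 460/530 nm emission ratio, gain fitted against DMSO.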

[3] = biological target: Cellular tumor antigen p53 (Homo sapiens) (UniProt P04637); assay: TOX21_p53_BLA_p5_ratio: Tox21 HCT-116 p53 Agonism Beta-lactamase Assay, Ratio, Phase 5 (AID 2283599)
Outline: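 HCT-116 cells carrying a p53-inducible beta-lactamase reporter were seeded at 4000 cells/well and dosed after 5 h with compound in DMSO (217-fold dilution). After 16 h at 37C, CCF4-AM substrate was added for 2 h, and the 460/530 nm emission ratio was scored as gain-of-signal versus DMSO.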

[4] = TOX21_p53_BLA_p5_viability: Viability Assessment in the Tox21 HCT-116 p53 Agonism Beta-lactamase Assay, Phase 5 (AID 2283600)
Outline: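 Cells were plated at 4000/well, rested 5 h at 37C, then given compounds in DMSO (217-fold dilution) for 16 h at 37C, 5% CO2. Following the CCF4-AM beta-lactamase read, CellTiter-Glo was added and luminescence was read after 30 min at room temperature.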

[5] = TOX21_p53_BLA_p4_viability: Viability Assessment in the Tox21 HCT-116 p53 Agonism Beta-lactamase Assay, Phase 4 (AID 2283597);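 also: hits lower the luminescence signal meaning cytotoxicity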
Outline: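 HCT116 p53-bla cells (4000/well) rested 5 h at 37C, then received compounds in DMSO (217-fold dilution) for 16 h at 37C, 5% CO2. CellTiter-Glo was added after the CCF4-AM read, and luminescence was read after 30 min at room temperature.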

[6] = biological target: Cellular tumor antigen p53 (Homo sapiens) (UniProt P04637); assay: TOX21_p53_BLA_p4_ratio: Tox21 HCT-116 p53 Agonism Beta-lactamase Assay, Ratio, Phase 4 (AID 2283601)
Outline: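 HCT116 cells carrying an inducible beta-lactamase reporter were plated at 4000 cells/well, rested 5 h, then exposed to compounds in DMSO (217-fold dilution) for 16 h at 37C. CCF4-AM substrate was loaded 2 h at room temperature; 460/530 nm emission ratio scored gain-of-signal versus DMSO.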

[7] = biological target: Estrogen receptor (Homo sapiens) (UniProt P03372); assay: CCTE_Deisenroth_AIME_96WELL_LUC_Active: CCTE's 96-well Estrogen Receptor Transactivation Assay with AIME metabolic competence (ERTA luciferase; metabolism positive), Deisenroth Lab (AID 2284023)
Chain of Estrogen receptor (Homo sapiens) (P03372 whole entry, looked up): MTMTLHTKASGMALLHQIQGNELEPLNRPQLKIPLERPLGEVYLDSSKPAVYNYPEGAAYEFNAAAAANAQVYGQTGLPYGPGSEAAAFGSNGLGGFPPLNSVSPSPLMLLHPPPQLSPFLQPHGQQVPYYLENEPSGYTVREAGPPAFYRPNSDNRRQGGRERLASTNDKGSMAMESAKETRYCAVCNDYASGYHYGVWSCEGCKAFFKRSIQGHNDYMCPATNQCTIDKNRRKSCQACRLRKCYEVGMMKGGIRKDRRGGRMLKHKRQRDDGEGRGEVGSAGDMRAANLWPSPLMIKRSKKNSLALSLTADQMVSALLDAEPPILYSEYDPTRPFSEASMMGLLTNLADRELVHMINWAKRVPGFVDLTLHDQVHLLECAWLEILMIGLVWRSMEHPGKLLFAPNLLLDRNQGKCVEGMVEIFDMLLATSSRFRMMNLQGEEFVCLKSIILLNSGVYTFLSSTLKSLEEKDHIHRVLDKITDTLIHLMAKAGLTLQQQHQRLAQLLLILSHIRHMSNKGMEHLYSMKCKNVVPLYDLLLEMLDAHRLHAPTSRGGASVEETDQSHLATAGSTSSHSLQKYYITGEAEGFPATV
Outline: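 Chemicals pre-incubated 2 h with alginate-immobilized phenobarbital/beta-naphthoflavone-induced male Sprague Dawley rat liver S9, then medium transferred to VM7Luc4E2 cells for 24 h luciferase read-out. 10-point series 0.002 - 200 uM; fitted relative to 17beta-estradiol.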

[8] = biological target: Estrogen receptor (Homo sapiens) (UniProt P03372); assay: CCTE_Deisenroth_AIME_96WELL_LUC_Inactive: CCTE's 96-well Estrogen Receptor Transactivation Assay without AIME metabolic competence (ERTA luciferase; metabolism negative), Deisenroth Lab (AID 2284025)
Outline: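 VM7Luc4E2 breast cells, luciferase read 24 h after dosing with medium pre-incubated 2 h on alginate-water lids (metabolism negative). 10-point series 0.002–200 uM, single technical replicate, n≥4; fit relative to 17beta-estradiol.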

[9] = CCTE_Deisenroth_AIME_96WELL_CTox_Active: Cytotoxicity Assessment (CTOX) in CCTE's 96-well Estrogen Receptor Transactivation Assay with AIME metabolic competence (metabolism positive), Deisenroth Lab (AID 2284028)
Outline: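 Chemicals (0.002–200 uM) were first incubated 2 h with alginate-immobilized phenobarbital/beta-naphthoflavone-induced male rat liver S9; conditioned medium then went onto VM7Luc4E2 cells for 24 h, with viability read by protease-substrate fluorescence, fitted bidirectionally.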

[10] = CCTE_Deisenroth_AIME_96WELL_CTox_Inactive: Cytotoxicity Assessment (CTOX) in CCTE's 96-well Estrogen Receptor Transactivation Assay without AIME metabolic competence (metabolism negative), Deisenroth Lab (AID 2284029)
Outline: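 Chemicals (0.002 - 200 uM, 10 points) incubated 2 h with alginate-water microspheres (no S9), then medium moved onto VM7Luc4E2 cells for 24 h. Viability by protease-substrate cleavage to fluorescent probe; bidirectional fitting.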

Measured: AC50

O=C(O)CNC(=O)c1ccccc1I
inactive: [1] | [2] | [3] | [4]

CC[N+](CC)(CCNC(=O)C(=O)NCC[N+](CC)(CC)Cc1ccccc1Cl)Cc1ccccc1Cl
inactive: [1] | [2] | [5] | [6]

CC(C)OC(=O)c1cc2c(OCC(O)CNC(C)(C)C)cccc2[nH]1 (configuration not stated)
inactive: [1] | [2] | [5] | [4]

CCc1cnc(C(=O)O)c(C(=O)O)c1
inactive: [1] | [2] | [3]

O=C(O)CNCC(=O)O
inactive: [1] | [2] | [3] | [4]

C=CC[N+]1([C@H]2C[C@H]3[C@@H]4CC[C@H]5C[C@H](OC(C)=O)[C@@H](N6CCCCC6)C[C@]5(C)[C@H]4CC[C@]3(C)[C@H]2OC(=O)CC)CCCCC1
inactive: [1] | [2] | [5] | [4] | [6]

C=C[Si](OC(=C)C)(OC(=C)C)OC(=C)C
inactive: [1] | [2] | [3] | [4]

Cc1c(I)c(=O)n(-c2ccccc2)n1C
inactive: [1] | [2] | [3] | [4] | [6]

Cc1ncc(CO)c(C=O)c1O
inactive: [1] | [2] | [5] | [3] | [4] | [6]

CN1C(=O)C[C@@H](C(=O)N[C@@H](Cc2cnc[nH]2)C(=O)N2CCC[C@H]2C(N)=O)NC1=O
inactive: [1] | [2] | [3] | [4] | [6]

CCO[Si](OCC)(OCC)OCC
inactive: [1] | [2] | [5] | [3] | [6]

Cc1nc2n(c(=O)c1CCN1CCC(c3noc4cc(F)ccc34)CC1)CCC[C@H]2O
inactive: [1] | [2] | [5] | [3] | [6]

CCCCCCCCCCCCCCCCSCC(COC)COP(=O)([O-])OCC[N+](C)(C)C (configuration not stated)
inactive: [1] | [2] | [5] | [6]

NC(=O)NC(=O)Cc1ccccc1
inactive: [1] | [2] | [5] | [3] | [6]

CC(C)CCCC(C)NC(C)C (configuration not stated)
inactive: [1] | [2] | [3]

OCC1(CO)COCOC1
inactive: [1] | [2] | [3] | [4] | [6]

ClC1=C(Cl)C1(Cl)Cl
inactive: [1] | [2] | [5] | [4] | [6]

CCN(CC)CCOC(=O)C(Cc1cccc2ccccc12)CC1CCCO1 (configuration not stated)
inactive: [1] | [2] | [5] | [6]

ClCC=CCCl
inactive: [1] | [2] | [5] | [3] | [6]

CC=CC1=C(C(=O)O)N2C(=O)[C@@H](NC(=O)[C@H](N)c3ccc(O)cc3)[C@H]2SC1
inactive: [1] | [2] | [3] | [4] | [6]

Cc1cccc(C)c1NC(=O)C1CCCCN1C (configuration not stated)
inactive: [1] | [2] | [3] | [4]

CCCCCCCCCCCCCCCCCCOCCO
inactive: [1] | [5] | [3] | [4]

C[C@H](O)CN(C)C
inactive: [1] | [2] | [3] | [6]

c1ccc(CC2=NCCN2)cc1
inactive: [1] | [5] | [3]

CC(=O)Nc1c(I)cc(I)c(C(=O)O)c1I
inactive: [1] | [2] | [3] | [6]

COc1ccc(C)cc1
inactive: [1] | [2] | [6]

CC(C)(Sc1cc(C(C)(C)C)c(O)c(C(C)(C)C)c1)Sc1cc(C(C)(C)C)c(O)c(C(C)(C)C)c1
inactive: [1] | [5] | [3] | [4]

Clc1ccccc1-c1nc(-c2ccncc2)no1
inactive: [1] | [5] | [3] | [4]

C1CCC2=NCCCN2CC1
inactive: [1] | [5] | [3] | [4]

O=C1OC(=O)C2CCCCC12 (configuration not stated)
inactive: [1] | [5] | [3]

CCCC/C=C/CCCCO
inactive: [1] | [2] | [3] | [4] | [6]

CC(=O)Nc1ccc(C)c(Cl)c1
inactive: [1] | [5] | [3] | [4]

CC[C@H]1OC(=O)[C@H](C)[C@@H](O[C@H]2C[C@@](C)(OC)[C@@H](O)[C@H](C)O2)[C@H](C)[C@@H](O[C@@H]2O[C@H](C)C[C@H](N(C)C)[C@H]2O)[C@](C)(O)C[C@@H](C)[C@@H]2N[C@@H](COCCOC)O[C@@H]([C@H]2C)[C@]1(C)O
inactive: [1] | [2] | [3] | [4] | [6]

CC(=O)C1CCCCC1=O (configuration not stated)
inactive: [1] | [2] | [4]

C(=C\c1ccccc1)/c1ccccc1
active: [7] 18 µM | [8] 44.6 µM
inactive: [1] | [2] | [4] | [9] | [10]

Cc1c(N)cccc1[N+](=O)[O-]
inactive: [1] | [5] | [3] | [4]

CC(NN)c1ccccc1 (configuration not stated)
inactive: [1] | [2] | [4] | [6]

CC(C)CC=O
inactive: [1] | [5] | [3]

CC[N+](C)(C)c1cccc(O)c1
inactive: [1] | [2] | [3] | [6]

CC(C)(c1cc(Br)c(OCC(Br)CBr)c(Br)c1)c1cc(Br)c(OCC(Br)CBr)c(Br)c1 (configuration not stated)
inactive: [1] | [5] | [3]

CN1CCCC(n2nc(Cc3ccc(Cl)cc3)c3ccccc3c2=O)CC1 (configuration not stated)
inactive: [1] | [5]

CCN(CC)CCc1nc(-c2ccccc2)no1
inactive: [1] | [2] | [3] | [6]

CC(C(=O)O)c1ccc(/C=C2\CCCCC2=O)cc1 (configuration not stated)
inactive: [1] | [2] | [4] | [6]

Cc1cscn1
inactive: [1] | [5]

O=CNNC=O
inactive: [1] | [2] | [3] | [6]

CCn1cc(C(=O)O)c(=O)c2cnc(N3CCNCC3)nc21
inactive: [1] | [2] | [6]

O=C(CN1CCN(Cc2ccc3c(c2)OCO3)CC1)N1c2ccccc2Sc2ccccc21
inactive: [1] | [5] | [3] | [4] | [6]

CCC(C(=O)OCCOCCN(CC)CC)c1ccccc1 (configuration not stated)
inactive: [1] | [2] | [3] | [6]

COc1c(O)cc2c(c1O)[C@@H]1O[C@H](CO)[C@@H](O)[C@H](O)[C@H]1OC2=O
inactive: [1] | [2] | [3] | [6]

CCCCCC
inactive: [1] | [2] | [3] | [6]

CC(O)CN(CCCN(C)C)CCCN(C)C (configuration not stated)
inactive: [1] | [2] | [3] | [4] | [6]

CCC1=C(C)CN(C(=O)NCCc2ccc(S(=O)(=O)NC(=O)NC3CCC(C)CC3)cc2)C1=O (configuration not stated)
inactive: [1] | [5] | [3]

CC(=O)[C@@]1(O)CC[C@H]2[C@@H]3C[C@H](C)C4=CC(=O)CC[C@]4(C)[C@H]3CC[C@@]21C
inactive: [1] | [5] | [3]

Cc1ccccc1C(N)=O
inactive: [1] | [2] | [4] | [6]

CCC(Cc1c(I)cc(I)c(O)c1I)C(=O)O (configuration not stated)
inactive: [1] | [5] | [3]

CC(C)=CC(=O)C=C(C)C
inactive: [1] | [5] | [3] | [4]
